High-throughput results deposited in PubChem by National Center for Advancing Translational Sciences (NCATS).
Sampled rows, rich in hits. Any-hit rate of the full collection: about 3.2%.
Tau fibril ThT: qHTS for Inhibitors of Tau Fibril Formation, Thioflavin T Binding; recombinant tau K18 P301L, heparin-induced fibrillization, ThT fluorescence; Potency, µM (top dose mostly 57.4 µM), inactives show at the highest dose activity, negative = inhibition, actives largely listed as inhibitors; 2.1% of 270,000 active; Microtubule-associated protein tau (Homo sapiens), P10636; also: potency is read from the fitted curve at half-maximal effect; % is scaled to controls: 0 for no effect and ±100 for the full control effect; nearly all actives have a fitted effect of over 55% in size
Target sequence (P10636 561-689 P618L limits assumed): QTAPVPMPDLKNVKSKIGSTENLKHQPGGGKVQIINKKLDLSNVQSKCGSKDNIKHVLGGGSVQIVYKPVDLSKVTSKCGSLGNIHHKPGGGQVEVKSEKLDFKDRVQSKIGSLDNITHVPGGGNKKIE
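Using a mix of unlabeled (15 uM) and Alexa 594-labeled (0.24 uM) tau K18 P301L, heparin-triggered fibrillization over 6 hr at 37 C was scored by ThT fluorescence.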
JMJD2E inh: qHTS Assay for Inhibitors of Human Jumonji Domain Containing 2E (JMJD2E) | Lysine-specific demethylase 4E (Homo sapiens), B2RXH2 | JMJD2E catalytic domain, FDH-coupled NADH fluorescence (FDH is formaldehyde dehydrogenase) | Potency, µM (highest dose often 57.1 µM), without a hit: at the top dose activity change, negative = inhibition, most hits filed as inhibitors | 1.6% of 230,000 active | AID 2147, 2009; active = well fitted inhibition curve with a large enough effect, not every such curve was filed as active; inconclusive = small, poorly fitted or top-dose-only effect, or another doubt; inactive = no such curve, though single readings can be large or run the other way;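 also: potency is read from the fitted curve at half-maximal effect; 0% = wells with enzyme and -100% = buffer wells without enzyme; nearly all actives have a fitted effect of over 50% in size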
Target sequence (B2RXH2 1-337 limits assumed): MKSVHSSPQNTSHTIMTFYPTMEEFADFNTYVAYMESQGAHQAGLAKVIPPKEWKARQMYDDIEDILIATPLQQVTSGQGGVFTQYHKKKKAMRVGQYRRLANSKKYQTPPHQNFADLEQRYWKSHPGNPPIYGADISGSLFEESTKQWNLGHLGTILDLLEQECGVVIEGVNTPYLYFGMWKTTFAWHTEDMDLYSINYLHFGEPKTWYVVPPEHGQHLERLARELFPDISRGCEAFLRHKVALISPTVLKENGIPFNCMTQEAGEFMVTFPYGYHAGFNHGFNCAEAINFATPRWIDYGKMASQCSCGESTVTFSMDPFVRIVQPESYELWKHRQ
CBFb RUNX1 block: qHTS Assay for Compounds Blocking the Interaction Between CBF-beta and RUNX1 for the Treatment of Acute Myeloid Leukemia; Runt-related transcription factor 1 (Homo sapiens) + Core-binding factor subunit beta …; AlphaScreen CBFb-His/RUNX1-biotin binding, biochemical; Potency, µM (series often up to 59.8 µM), without a hit: at the highest dose activity, negative = inhibition, actives largely listed as inhibitors; 230,000 tested, under 10 active; AID 1477, 2009; also: % of control where 0% means no effect
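CBF-beta (His) and RUNX1 (biotin), 30 nM each; 20 min preassociation; + compound, 15 min; + beads 50 ng each (Ni, streptavidin), 90 min; RT; AlphaScreen read.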
Tau FP inhib: qHTS for Inhibitors of Tau Fibril Formation, Fluorescence Polarization. Microtubule-associated protein tau (Homo sapiens), P10636. K18 P301L tau heparin fibrillization, Alexa594 FP, 6 h. Potency, µM (highest dose often 57.7 µM), for inactives: at the top dose activity, negative = inhibition, actives largely listed as inhibitors. 0.39% of 280,000 active. AID 1468, 2008; also: potency is read from the fitted curve at half-maximal effect; % is scaled to controls: 0 for no effect and ±100 for the full control effect; nearly all actives have a fitted effect of over 55% in size
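Recombinant K18 P301L […], labeled with Alexa 594 at 0.24 uM over 15 uM unlabeled; heparin inducer 20 uM final; 37 C, 6 hr; FP endpoint.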
Lamin A splicing: qHTS Assay for Modulators of Lamin A Splicing. HeLa LMNA splicing GFP/RFP minigene ratio, 48 h. Potency, µM (series often up to 46.1 µM), for the others: at the top dose ratio change, negative = inhibition, most hits filed as inhibitors. 0.01% of 200,000 active. AID 1487, 2009; active = well fitted inhibition curve with a large enough effect in the signal ratio, with a control signal flat, not every such curve was filed as active; inconclusive = small, poorly fitted or top-dose-only effect, or effect the other way, or a change in a side signal; the % refers to the signal ratio; also: potency is read from the fitted curve at half-maximal effect; % is scaled to controls: 0 for no effect and ±100 for the full control effect
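S3 HeLa stable clones carrying a lamin A-EGFP splicing minigene plus DsRed2 were seeded at 600 cells/well in Opti-MEM with 2% FBS, pin-dosed and incubated 48 h at 37°C. Acumen cytometry (488 nm) gave the GFP/RFP total-intensity ratio.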
Tau fluor cs: Counterscreen qHTS for Inhibitors of Tau Fibril Formation, Fluorescence Polarization; tau K18 P301L (four-repeat tau fragment) Alexa594 fluorescence, heparin fibrillization; Potency, µM (highest dose often 57.7 µM), for inactives: top-dose activity change, negative = decrease; 0.93% of 280,000 active; AID 1463, 2008; also: potency is read from the fitted curve at half-maximal effect; % is scaled to controls: 0 for no effect and ±100 for the full control effect; nearly all actives have a fitted effect of over 55% in size
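Human K18 P301L tau (15 uM unlabeled plus 0.24 uM Alexa 594-labeled, final) in 100 mM sodium acetate pH 7 was mixed with compound and 20 uM heparin and incubated 6 hr at 37 C.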
An asterisk follows results filed as active; ? = inconclusive; . = no result given; [ ] = another dose, or the depositor's remark. Unless noted, calls follow the shape of the dose curve; as a rule, active = well fitted curve in the direction sought with a large enough effect; inconclusive = small, poorly fitted or top-dose-only effect, or another doubt; inactive = no such curve, though single readings can be large; an effect the other way counts as inactive or inconclusive.

SMILES	Tau fibril ThT	JMJD2E inh	CBFb RUNX1 block	Tau FP inhib	Lamin A splicing	Tau fluor cs
S=C(NNc1ccc2ccccc2c1)NC1CCCCC1	25µM*	11µM*	-22%	?	?	?
CCN(CC)c1ccc(/C=N/Nc2nc3ccccc3[nH]2)c(O)c1	14µM*	16µM*	?	2%	?	18µM*[quencher]
COc1ccc(Br)cc1C1CC(=O)N2CN(Cc3ccccc3)CSC2=C1C#N (centres undefined)	28µM*	-20%	-1%	?	-3%	-21%
CN(C)[C@H]1C(=O)C(C(=O)NCN2CCCC2)=C(O)[C@]2(O)C(=O)C3=C(O)c4c(O)cccc4[C@@](C)(O)[C@H]3C[C@@H]12	.	11µM*	?	.	?	.
CC(=O)c1cccc(NC(=O)C(OC(=O)c2ccccc2NS(=O)(=O)c2cccs2)c2ccccc2)c1 (centres undefined)	13%	?	9%	18µM*	-17%	?
Cc1ccc(O)c(C(=O)/C=C/c2ccc3c(c2)OCCO3)c1	16µM*	-3%	-5%	20%	.	-9%
N[C@@H](C(=O)O)[C@@H](CC(=O)O)c1ccc(Cl)cc1	2%	.	9%	6%	.	-6%
COc1cc(OC)c(OC)cc1/C=N/Nc1nc2ccccc2[nH]1	?	-2%	-8%	1%	.	-22%
COC(=O)c1c(C)sc(-c2c(-c3ccc4c(c3)OCCO4)[nH]c3[nH]c(=O)[nH]c(=O)c23)c1O	?	.	.	?	17%[46 µM]	20µM*[quencher]
COc1ccc(C2c3cc(OC)c(OC)cc3CC(=O)N2c2ccc(C)cc2)cc1 (centres undefined)	-13%	.	.	-9%	.	-10%
CC(=O)C1=C(O)C(=O)N(C)C1c1ccccc1[N+](=O)[O-] (centres undefined)	16µM*	?	8%	?	.	-14%
O=c1cnc2cnc(Nc3ccccc3)nc2n1C1CC1	.	.	.	.	13%	.
O=C(C[n+]1ccc(C(=O)N/N=C/c2ccc(Cl)cc2Cl)cc1)c1ccccc1	16µM*	3%	4%	10%	-6%	?
O=C(N=Nc1c(O)n(Cc2ccccc2)c2ccccc12)c1ccncc1	16µM*	3%	0%	1%	.	-11%
O=C(N/N=C/c1ccc(N2CCOCC2)o1)c1cccc([N+](=O)[O-])c1	8.9µM*	4%	-7%	?	-7%	-20%
Cc1ccccc1OCC1CO1 (centres undefined)	.	.	-5%[21.7 µM]	.	.	.
CCCCc1nn2c(N)c(/C=C3\C=Nc4ccccc43)c(=O)nc2s1	6%	-3%	2%	-10%	13%	9%
COc1cc(C(C[N+](=O)[O-])c2c(C)[nH]c3ccccc23)ccc1O (centres undefined)	?	8%	-12%	11%	?	-28%
COc1ccc(N2C(=O)/C(=C/c3cccs3)NC2=S)cc1	22µM*	0%	8%	?	-4%	-25%
O=C(NNC(=S)Nc1cccc(C(F)(F)F)c1)c1cccc(Cl)c1	?	-6%	-21%	14%	?	?
OCCN1CCN(CC(O)COc2ccc3ccccc3c2)CC1 (centres undefined)	-8%	?	6%	9%	6%	2%
COc1ccc(NS(=O)(=O)c2ccc3oc(Nc4ccc5c(c4)OCCO5)nc3c2)cc1	?	?	-19%	?	?	13µM*[quencher]
C/C(=N\NC(=O)c1cccc(N/N=C(\C)c2cc(O)ccc2O)c1)c1cc(O)ccc1O	28µM*	25µM*	-16%	?	13%[46 µM]	?
CCOC(=O)N1CCN(c2cc(N)c([N+](=O)[O-])cc2F)CC1	4.5µM*	-6%	2%	-4%	-9%	-16%
O=C(Nc1ccc2[nH]c(=S)sc2c1)Nc1ccccc1F	11µM*	-6%	-11%	-6%	?	11µM*[quencher]
SMILES	Tau fibril ThT	JMJD2E inh	CBFb RUNX1 block	Tau FP inhib	Lamin A splicing	Tau fluor cs
CC(C)c1ccccc1NC(=O)CNCCc1ccc(C(F)(F)F)cc1	-11%	3.2µM*	-13%	-4%	.	-21%
Cc1cc2c(NC(=O)Nc3ccc(C(F)(F)F)cc3)cccc2nn1	?	-25%	-8%	28µM*	.	?
COc1ccc(NC(=O)c2c(NCc3ccc(C)o3)sc3c2CCC(C)C3)cc1 (centres undefined)	25µM*	.	.	?	-27%[46 µM]	?
C/C(=N\NC(=O)CN(c1ccccc1)S(C)(=O)=O)c1ccccc1O	2%	18µM*	1%	-10%	?	-11%
O=[N+]([O-])c1ccccc1N/N=C/c1cccc(O)c1O	?	-2%	-24%	6%	.	-16%
CCCCCCCCOC(=O)c1c(CSC(=N)N)n(C)c2cc(Br)c(OC(C)=O)cc12	?	-9%	7%	-6%	.	?
COc1ccc(/C=N/Nc2cc(N3CCCC3)nc(N3CCCC3)n2)cc1	?	?	?	-3%	.	?
O=C(COC(=O)c1cc(-c2cccs2)nc2ccccc12)c1ccc(Br)cc1	-1%	.	.	?	.	-7%
CCOc1ccc(NC(=O)c2c(NCc3cccs3)sc3c2CCCCC3)cc1	?	.	.	-4%	?	?
Cc1ccc(NC(=O)C2CCCN2S(=O)(=O)c2ccc3nc(-c4ccccc4)[nH]c3c2)cc1C (centres undefined)	-15%	.	.	?	.	32µM*[quencher]
Cc1ccccc1NC(=O)c1sc2nc3n(c(=O)c2c1C)CCC3	-6%	.	.	?	-3%[46 µM]	4.5µM*[quencher]
COc1cccc(/C=N/NC(=O)CNC(=O)COc2ccccc2)c1O	-21%	8.9µM*	-4%	-6%	.	-17%
c1ccc2sc(SN3CCOCC3)nc2c1	-18%	13µM*	14%	-17%	-6%	-4%
COc1ccccc1NC(=O)C1=C(C)NC(=O)NC1c1ccccc1[N+](=O)[O-] (centres undefined)	?	?	-7%	-15%	14%[46 µM]	-23%
CC(=O)NNC(=O)c1sc(=S)n2c1[nH]c(=O)c1sccc12	?	41%	2%	9%	-12%[46 µM]	-17%
Cc1ccc(-n2cnc3cc(C(=O)NC4CCCCCC4)ccc32)cc1Cl	?	.	.	6%	-21%[46 µM]	-12%
O=C(Nc1ccccc1)Nc1ccc(Cl)c([N+](=O)[O-])c1	?	-4%	4%	?	?	11µM*[quencher]
